High-throughput results from PubChem.
Hits are enriched below; roughly 9.3% of the tested compounds scored in any of these assays.
SMN2 splice up: SMN2 splice variant enhancement; HEK293 SMN2-luciferase splicing reporter, luminescence, 30-36 h; 210,000 tested, 2.8% active; Potency, µM (series often up to 46.1 µM), for inactives: top-dose activity change, positive = activation, actives largely listed as activators; AID 1458; note: % of control where 0% means no effect; nearly all actives have a fitted effect of over 55% in size
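qHTS luciferase splicing reporter: luminescence rises when SMN2 exon 7 is included in transfected HEK293 cells. Compound exposure lasted 30-36 h at 37C, with 4.5 mM final sodium butyrate as control, followed by a ONE-Glo read.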
ELG1 DNA repair: inhibitors of ELG1-dependent DNA repair in HEK293T cells. Potency, µM (highest dose often 46.1 µM), for inactives: top-dose activity change, negative = inhibition, hits mostly inhibitors. AID 504467. HEK293T ELG1-luciferase reporter, luminescence, 16 h; DNA damage induced by 5-fluorouridine. 330,000 tested, 2.3% active; note: % is set by controls: 0 for no effect and ±100 for the full control effect; nearly all actives have a fitted effect of over 55% in size
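5-Fluorouridine DNA damage + compound/DMSO, 2,000 cells/well, 16 h, 37 °C/5% CO2. ONE-Glo, 30 min RT, luminescence. Readout = decrease in reporter signal.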
FLuc counter: inhibits or activates purified firefly luciferase, miR-21 counter-screen | P08659 | purified FLuc, Km substrates, luminescence inhibition | Potency, µM (top dose mostly 57.5 µM), for inactives: top-dose activity change, negative = inhibition, usual class: inhibitors | 360,000 tested, 6.9% active | AID 588342;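 note: plate controls were vehicle for no effect and reference inhibitor for full effect; nearly all actives have a fitted effect of over 55% in size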
Target sequence (P08659 whole entry, looked up): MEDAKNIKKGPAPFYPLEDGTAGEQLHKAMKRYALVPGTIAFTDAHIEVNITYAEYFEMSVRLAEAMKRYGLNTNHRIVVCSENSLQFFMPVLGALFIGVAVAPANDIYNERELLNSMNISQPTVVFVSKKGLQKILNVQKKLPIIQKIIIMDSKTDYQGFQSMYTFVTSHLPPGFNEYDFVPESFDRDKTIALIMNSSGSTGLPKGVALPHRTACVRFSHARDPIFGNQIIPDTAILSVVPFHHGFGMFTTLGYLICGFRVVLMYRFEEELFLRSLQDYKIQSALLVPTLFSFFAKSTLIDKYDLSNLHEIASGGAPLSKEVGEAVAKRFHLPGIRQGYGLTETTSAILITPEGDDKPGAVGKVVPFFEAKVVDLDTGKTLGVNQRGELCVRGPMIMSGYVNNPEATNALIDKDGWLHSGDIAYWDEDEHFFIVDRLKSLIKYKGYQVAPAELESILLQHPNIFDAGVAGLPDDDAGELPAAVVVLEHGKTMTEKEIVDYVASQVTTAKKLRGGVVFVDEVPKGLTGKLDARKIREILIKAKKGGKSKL
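Purified P. pyralis luciferase (10nM final) with 10uM D-luciferin and 10uM ATP (Km levels) in 50mM Tris acetate pH 7.5, 10mM Mg acetate, 0.01% Tween-20, 0.05% BSA; qHTS 6-point titration, ~60 µM downward; luminescence read.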
Rab9 promoter act: activates the Rab9 promoter; Potency, µM (series often up to 9.22 µM), for inactives: top-dose activation, negative = inhibition, most hits filed as activators; Huh7 Rab9 promoter-luciferase reporter, luminescence, 24 h; 320,000 tested, 2.8% active; note: % of control where 0% means no effect; nearly all actives have a fitted effect of over 60% in size
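Rab9 promoter-driven luciferase in stably transfected Huh7 cells; 1500 cells/well rested 2 h, exposed to compound in DMSO for 24 h at 37 °C, 5% CO2. Luminescence read 10 min after adding luciferase reagent at ambient temperature.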
ELG1 genotoxic: inducers of genotoxicity in HEK293T ELG1-luciferase cells | HEK293T ELG1-luciferase reporter, luminescence, 16 h | Potency, µM (doses to about 46 µM), inactives show at the top dose activity change, positive = activation, most hits filed as activators | 330,000 tested, 1.3% active; note: % of control where 0% means no effect; nearly all actives have a fitted effect of over 60% in size
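16 hr compound incubation (37 °C, 5% CO2) of HEK293T cells carrying luciferase-tagged ELG1; luciferase then measured by ONE-Glo luminescence after 30 min at RT.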
NPC1 promoter act: NPC1 promoter activation; Huh7 NPC1 promoter luciferase reporter, 24 h; Potency, µM (series often up to 9.22 µM), for the others: at the highest dose activation, hits mostly activators; 320,000 tested, 2.4% active; AID 485313; note: % of control where 0% means no effect; nearly all actives have a fitted effect of over 60% in size
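Stable NPC1-promoter luciferase Huh7 line; cpd (DMSO) 24 h, 37 °C, 5% CO2; Amplite luciferase reagent 10 min RT; luminescence readout. qHTS format.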
* = called active by the depositor; ? = inconclusive; . = no result shown; [ ] = another dose, or the depositor's remark. Calls come from the whole dose curve; as a rule, active = well fitted curve in the direction sought with a large enough effect; inconclusive = small, poorly fitted or top-dose-only effect, or another doubt; inactive = no such curve, though single readings can be large; an effect the other way counts as inactive or inconclusive. Potency is the fitted concentration of half-maximal effect.

SMILES	SMN2 splice up	ELG1 DNA repair	FLuc counter	Rab9 promoter act	ELG1 genotoxic	NPC1 promoter act
O=C(NCCc1c[nH]c2ccccc12)c1ccc(F)cc1F	.	?	12µM*	?	?	?
Cc1nn(CC(=O)OCC(=O)c2ccccc2)c(C)c1[N+](=O)[O-]	.	14%	.	.	1%	.
CCOc1ccc(S(=O)(=O)N2CCN(C(=O)c3oc4ccc(OC)cc4c3C)CC2)cc1	.	21µM*	11%	-7%	-7%	-1%
CCOc1ccc(N(C(C)C(=O)N/N=C(\C)c2cccc(NC(=O)c3ccccc3)c2)S(C)(=O)=O)cc1 (configuration not stated)	-4%	?	-13%	-4%	-7%	0%
O=[N+]([O-])c1ccc(/C=N/Nc2nc(N3CCCCC3)nc(N3CCCCC3)n2)o1	?	23µM*	0%	-2%	-10%	-2%
CN(CCCC1CCCC1)C(=O)CCc1nnc(-c2ccccc2)o1	13µM*	?	12µM*	2.5µM*	21µM*	?
COc1cc([N+](=O)[O-])ccc1NC(=S)N1CCOCC1	.	-1%	3%	-1%	0%	-2%
CC(=O)Nc1ccc(S(=O)(=O)Nc2c(NC3CCCCC3)c3ccccc3oc2=O)cc1	.	0%	-1%	-2%	0%[9.26 µM]	1%
N#C/C(=C\c1ccc(-c2ccc(C(=O)O)cc2)o1)C(=O)Nc1ccc(F)cc1	.	19%	2.4µM*	?	2%	?
Cc1ccccc1N=C1NC(=O)CS1	-11%	2%	0%	3%	1%	-3%
COc1cccc(Nc2sc(C(=O)c3ccc(F)cc3)c(N)c2C(=O)NCc2ccc(C)cc2)c1	.	.	2%	.	.	.
Cc1ccc(C(=O)Nc2ccc(C(=O)N3CCCCC3)cc2)o1	.	?	24µM*	?	?	?
Cc1cccc(C(=O)N2CCCCCC2)c1	-10%	3%	-2%	8%	2%	2%
COc1cc(OC)c(C(=O)NCc2nc(-c3ccccc3)no2)cc1OC	-17%	.	-6%	.	.	.
C/C(=N\NC(=O)c1ccccc1F)c1ccc(C#N)cc1	?	?	?	4µM*	?	?
Cc1cccc(C(=O)NNC2=CC(=O)CC(C)(C)C2)c1O	.	?	11µM*	?	?	25%
Cc1ccc(/C=N/NC(=O)c2cccs2)s1	16µM*	?	11µM*	?	?	?
COc1ccccc1CNC(=O)c1ccc(-c2ccccc2Cl)o1	6%	3%	?	0%	-2%	3%
O=C(N/N=C1\CCc2ccccc21)c1ccccc1O	1.1µM*	?	1.7µM*	0.79µM*	?	0.63µM*
COc1ccc(NC(=O)c2ccc(N(C)S(C)(=O)=O)cc2)cc1OC	16%	23%	-10%[2.3 µM]	11%	1%	8%
O=C(c1cccc(S(=O)(=O)N2CCCC2)c1)N1CCCc2ccccc21	.	?	-6%	2%	-10%	-10%
CCC(C)NC(=O)c1cccc(NC(=O)c2nsc3ccccc23)c1 (configuration not stated)	.	.	6µM*	.	.	.
CCc1ccc(-c2cnc3ccccc3n2)cc1NC(=O)CNC(=O)c1ccccc1	.	?	2.7µM*	4µM*	3.7µM*	3.5µM*
CC(/C=N/NC(=O)c1cccnc1)=C\c1ccco1	?	?	-2%[2.3 µM]	?	14%	16%
COc1ccc(NC(=O)CN(C)CC(=O)NCCc2ccc(F)cc2)cc1	.	-2%	-2%	-7%	1%	1%
SMILES	SMN2 splice up	ELG1 DNA repair	FLuc counter	Rab9 promoter act	ELG1 genotoxic	NPC1 promoter act
Cc1ccc(NC(=O)CNC(=O)c2cccs2)cc1S(=O)(=O)Nc1ccc(Cl)cc1	6%	17%	4%	9%	7%	-2%
C/C(=N\NC(=O)c1cccc(C)c1)c1ccc(N2CCOCC2)cc1	-9%	?	-10%	-6%	14%	10%
COc1ccc(-c2csc(/C(C#N)=C/Nc3ccc4c(c3)OCCO4)n2)cc1	0%	?	4%	-1%	-10%	-1%
CC1CCCCC12NC(=O)N(CC(=O)c1ccc3c(c1)OCO3)C2=O (configuration not stated)	.	26%	-15%	6%	1%	11%
Cc1cccc(N/C=C/C(=O)c2ccc(Cl)cc2)c1	.	?	0.67µM*	0.35µM*	?	0.56µM*
C/C(=N/NC(=O)c1ccncc1)c1ccccc1	.	?	-13%	21%	15%	15%
O=C(Nc1ccc2oc(-c3ccccc3Cl)nc2c1)c1ncn[nH]1	10µM*	?	3µM*	3.5µM*	8.2µM*	1.4µM*
CC(=O)Nc1cccc(Oc2ccc(-c3noc(C)n3)cc2)c1	10µM*	?	12µM*	1.6µM*	9.2µM*	3.2µM*
CSc1nnc(N2C(=O)C(O)=C(C(=O)c3ccco3)C2c2ccccc2)s1 (configuration not stated)	.	0%	-3%	4%	-6%	-2%
CSc1nccc(N/N=C/c2ccccc2)n1	.	?	2.7µM*	1.4µM*	?	1.6µM*
Cc1ccc(-c2cc(-c3ccccc3O)nc(N/N=C/c3cccnc3)n2)cc1	-12%	?	?	25%	-2%	17%
Fc1ccc(N=C2NN=C(c3cc(F)ccc3F)CS2)cc1	22µM*	?	24µM*	?	-3%	11%
Cc1cc2c(cc1C)N(CC(=O)N1CCCC1)C(=O)CC(c1ccccc1)=N2	26%	?	13µM*	18%	?	3%
COc1ccc(CCNC(=O)C(=O)NCC(c2ccco2)S(=O)(=O)c2cccs2)cc1 (configuration not stated)	.	.	-2%	.	.	.
CC(C)n1cc(/C=N/Nc2ccc(Cl)c(C(=O)O)c2)c2ccccc21	.	?	13µM*	1.6µM*	8.2µM*	1.8µM*
O=C(Nc1cccc(Cl)c1)OCCOc1ccccc1	.	?	21µM*	?	15%	?
O=C(Nc1ccc(NC(=O)c2cccs2)cc1)c1ccc2c(c1)OCCO2	.	16%	-7%	-16%	?	-4%
CCOC(=O)C1=C(COC(=O)c2cccnc2Cl)NC(=O)NC1C (configuration not stated)	.	23%	1%	3%	4%	-1%
Cc1cc(NC(=O)CCC(=O)N(CC(=O)NC2CCCC2)c2ccc(C)c(F)c2)no1	.	0%	0%	1%	-1%	0%
CC1CN(c2nc3ccccc3nc2SCC(=O)Nc2ccc(F)cc2)CC(C)O1 (configuration not stated)	.	16µM*	-2%	-3%	-7%	-7%
C/C(=N\NC(=O)c1cc2ccccc2cc1O)c1ccc(C)o1	.	?	9.5µM*	?	0%	27%
Cc1ccc(S(=O)(=O)n2nc(-c3ccc(Cl)cc3)nc2NCc2ccc(F)cc2)cc1	1%	.	1%	.	.	.
O=C(CSc1nnnn1C1CCCCC1)Nc1cccc(NC(=O)c2ccco2)c1	-1%	?	17µM*	-9%	-3%	-1%
